Drawing on PubChem BioAssay AID738 (SRMLSC, 2007), this text covers inhibition for 27 compounds.

Each structure is given as a SMILES string. In all, about 98,000 compounds went through this assay and about 4,900 (5%) were called active. No stated cut-off is given here; in the data, active means inhibition above about 30%; inactive means the rest. The list comes from a sample in which actives are over-represented; it also holds similar structures and randomly drawn compounds.

The assay is described as follows: yeast control strain growth suppression – counter-screen for post-Golgi transport modulator project, primary screen (AID 738). The following applies: efflux-deficient yeast background strain, growth absorbance A615, 16 h; at 10 µM; stronger effect = higher value. On the technique in general: The purpose of a counterscreen is to sort out artefacts and off-target activity.
What is called inhibition is the drop in the measured response relative to a control, in per cent. In the case of `CSc1ccc(-c2c(C#N)c(N)nc3c2c(C)nn3-c2ccccc2)cc1`, the inhibition was 2.79% (inactive). The figure for `COCCn1c(-c2ccc(OC)c(OC)c2)nc2ccccc21` is -0.3% (inactive); for `O=C(Nc1ccc2c(c1)OCCO2)c1ccncc1` it is 31.6% (active). Under `COc1ccc(NC(=S)N2N=CCC2c2ccccc2)cc1` (configuration not stated) stands 10.8% (inactive); under `CC(=O)c1nn(-c2cccc(Br)c2)cc1C(=O)c1cccc2ccccc12`, 8.1% (inactive); under `COc1cc(OC)cc(C(=O)NC2CCN(C(=O)N3c4ccccc4Sc4ccccc43)CC2)c1`, 4.32% (inactive). With `CCOC(=O)c1ccc(NC(=O)CSc2ncccn2)cc1`, the inhibition was 31.1% (active). As for `COc1ccc2[nH]c(=O)c(CN(Cc3nnnn3CCc3ccccc3)CC3CCCO3)cc2c1` (configuration not stated), the inhibition was 5.93% (inactive). Turning to `CCCc1nc2ccccc2c(C(=O)OCC(=O)c2ccc3c(c2)NC(=O)CO3)c1CC`, the inhibition is 2.23% (inactive). The figure for `O=C(O)CCC(=O)NCc1ccc(C(=O)O)cc1` is 12.1% (inactive); for `NC(=O)N1CCCC1C(=O)Nc1ccc(Cl)c(Cl)c1` (configuration not stated) it is -1.15% (inactive). The figure for `COc1ccccc1Nc1ncnc2c1oc1ccccc12` is 31.2% (active); for `S=c1nccc(-c2cc(Cl)sc2Cl)[nH]1` it is -1.82% (inactive).

On to `CCCCCOC(=O)NCCOC(=O)Nc1ccc(C(=O)OCC)cc1`, for which the inhibition is 43% (active).

`Cc1ccc(S(=O)(=O)NCC(=O)N2CCN(c3ccccn3)CC2)cc1`: the inhibition was 2.13% (inactive). For the compound `O=C(NCN1CCN(CCO)CC1)c1cnccn1`, the inhibition was -5.66% (inactive). Take `COc1ccc(C2C=C(c3ccc(Br)cc3)Nc3nc(NS(C)(=O)=O)nn32)cc1` (configuration not stated): the inhibition is -3.73% (inactive). Under `CCCCC(=O)Nc1ccc2c(c1)OCCO2` stands -0.45% (inactive); under `O=C(NCCc1ccccn1)c1cc(C(=O)C2CCCCC2)c[nH]1`, -1.83% (inactive); under `CC(C)(C)c1nc(NCC2CCCO2)c2nnn(Cc3ccccc3)c2n1` (configuration not stated), 12.5% (inactive). The figure for `CC1CCN(c2nc3c(c(=O)[nH]c(=O)n3C)n2CCCc2ccccc2)CC1` is 30.6% (active); for `Cc1cc(NC(=O)CN2CCCC(C)C2)n(-c2nc3ccccc3s2)n1` (configuration not stated) it is 19.3% (inactive).

In the case of `CC(C)CNC(=S)NNC(=O)c1ccccc1OC(F)F`, the inhibition was 9.35% (inactive). Regarding `Cc1c(C(=O)NCc2ccccc2)cnn1-c1ccccc1`, the inhibition was 9.12% (inactive). As for `Cc1nnc(NC(=O)Cn2c(=O)sc3ccccc32)s1`, the inhibition was -3.03% (inactive).

As to `CCc1ccccc1N(CC(=O)N1CCN(c2ccccc2F)CC1)S(C)(=O)=O`, the inhibition was 3.45% (inactive). Under `O=C(COc1ccccc1)NCc1ccc2c(c1)OCO2` stands 9.88% (inactive).
